Assay results: PubChem BioAssay AID1792 (The Scripps Research Institute Molecular Screening Center, 2009)
Out of some 16,000 compounds screened, about 130 (0.81%) were called active. What follows is part of a selection rich in actives, with near analogues and random picks from the rest. Unmarked numbers belong to inactive results. Cut-off read from the data, not from the text of the source: active = inhibition above about 75%; inactive = the rest.

What follows are compounds tested against NADPH oxidase 1 (Homo sapiens) (UniProt Q9Y5S8) (assay: blocks human NADPH oxidase 1 activity (AID 1792)). Settings: HT29 cells, luminol chemiluminescence ROS; at 6.7 µM; stronger effect = higher value.
Sequence of NADPH oxidase 1 (Homo sapiens) (Q9Y5S8 whole entry, looked up): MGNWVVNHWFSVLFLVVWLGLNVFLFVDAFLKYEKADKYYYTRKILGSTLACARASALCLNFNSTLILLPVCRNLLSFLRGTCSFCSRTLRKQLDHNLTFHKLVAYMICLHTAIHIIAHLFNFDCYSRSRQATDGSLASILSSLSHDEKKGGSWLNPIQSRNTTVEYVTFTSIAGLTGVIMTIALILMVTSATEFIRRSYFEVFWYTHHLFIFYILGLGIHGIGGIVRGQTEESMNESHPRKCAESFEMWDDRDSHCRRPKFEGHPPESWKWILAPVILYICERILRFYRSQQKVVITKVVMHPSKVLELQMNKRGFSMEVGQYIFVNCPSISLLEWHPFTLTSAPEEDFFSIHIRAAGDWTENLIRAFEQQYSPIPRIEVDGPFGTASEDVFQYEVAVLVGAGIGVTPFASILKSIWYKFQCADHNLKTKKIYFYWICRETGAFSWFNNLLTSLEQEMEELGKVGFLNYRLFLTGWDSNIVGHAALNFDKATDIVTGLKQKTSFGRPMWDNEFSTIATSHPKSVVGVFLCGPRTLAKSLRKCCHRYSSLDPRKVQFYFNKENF
Compound `O=C(NNC(=O)C1c2ccccc2Oc2ccccc21)c1cccc(F)c1` has an inhibition of -30.2%. With `Cc1nn(-c2ccccc2)nc1C(=O)Nc1nnc(C2CC2)s1` the inhibition was -13.2%. In the case of `O=C(c1ccccc1I)c1c[nH]c2ccccc12`, the inhibition is reported as 13.6%. With `CC(OC(=O)c1cccc(Cl)c1)c1ccc[n+](C)c1` (stereo not drawn) the inhibition was -47.2%. Compound `NS(=O)(=O)c1ccc(Oc2c(Cl)cccc2[N+](=O)[O-])cc1` has an inhibition of 21.2%. Compound `CS/C(=N/S(=O)(=O)c1c(C)noc1C)NNC(=O)Nc1ccc(Cl)cc1` has an inhibition of 20%. `Cc1oc(-c2ccc(Cl)cc2)cc1C(=O)N1CCOCC1` showed an inhibition of 4.54%. For `O=C(Nc1ccc(C(F)(F)F)cn1)c1ccc(Oc2cc(Cl)cc(Cl)c2)o1`, the inhibition was -58.2%. `O=S(=O)(Cc1nnc(-c2cc(Cl)cc(Cl)c2)o1)c1ccc(Cl)cc1` showed an inhibition of -4.49%. With `O=C(NCc1cccnc1)Nc1cccc(NC(=O)NCc2cccnc2)c1F` the inhibition was -23.7%. With `O=C(Oc1ccccc1N1CCCCC1)c1sc2ccccc2c1Cl` the inhibition was 85.7% (active). `COc1ccc(NC(=O)C2CC(C)=C(C)CC2C(=O)O)c(N2CCOCC2)n1` (stereo not drawn) gave an inhibition of -11.6%. `Cc1c(C(=O)Nc2ccccc2)sc2cc(C(C)(C)C)sc12` was tested, and the inhibition was 4.35%. Compound `FC(F)(F)c1ccc(/C=N/Nc2nccc(C(F)(F)F)n2)cc1` has an inhibition of -24.2%. Compound `COC(=O)c1sc(S(C)=O)c(-c2ccon2)c1C` (stereo not drawn) has an inhibition of -55.1%. In the case of `O=C1C=C(NNc2ccccc2)CCC1`, the inhibition is reported as -9.52%. `CC(C)(C)c1ccc(NC(=O)c2ccco2)c(NC(=O)C(Cl)(Cl)Cl)c1` was tested, and the inhibition was 6.12%. Compound `CCOC1=NC(C(F)(F)F)(C(F)(F)F)N=C(N2CCOCC2)O1` has an inhibition of -12.7%. `NNC(=O)CC1C(=O)NCCN1Cc1c(Cl)cccc1Cl` (stereo not drawn) was tested, and the inhibition was 14.9%. `Cc1nn2c(=O)c3c4c(sc3nc2[nH]c1=O)CCCC4` gave an inhibition of -87%. For `O=C(Nc1ccccc1)N1CCN(Cc2ccccc2)CC1`, the inhibition was -18.5%. `NNC(=O)c1ccc(Cl)cc1Cl` gave an inhibition of -29.6%. For `N/C(Cc1ccc(F)cc1F)=N\OC(=O)c1cccc(C(F)(F)F)c1`, the inhibition was -67.4%. Work on `N/C(=N\OS(=O)(=O)c1ccc(C(F)(F)F)cc1)C1CSCCS1` (stereo not drawn) yielded an inhibition of -14.1%. `O=C(NC(=S)Nc1nc(-c2ccc(Cl)cc2)cs1)C1CC1` showed an inhibition of -57.1%. `O=C(NNc1ccc(C(F)(F)F)cn1)c1ccccc1Cl` gave an inhibition of 40.9%. Work on `CC1(C)C2CC[C@](C)(C2)C1NC(=O)c1c(Cl)cccc1Cl` (stereo partly drawn) yielded an inhibition of -15.2%. In the case of `CCOC(=O)/C(=N/Nc1ccccc1)C(C)=N`, the inhibition is reported as -20%. `N#Cc1cncc(Br)c1` was tested, and the inhibition was -66.5%. Compound `COc1ccc(COCC(O)CN2CCC(C(N)=O)CC2)cc1` (stereo not drawn) has an inhibition of -52.2%. For `Cc1cc(C(=O)NNC(=O)c2cc(C)n(C(C)(C)C)n2)no1`, the inhibition was -45.9%. `O=C(O)CC1(CC(=O)NCc2ccco2)CCCCC1` showed an inhibition of -9.49%. Work on `COC(=O)c1sccc1-c1ccc(/C(C)=N/NC(N)=O)o1` yielded an inhibition of -53.5%. With `O=C(CSC(=S)N1CCCCC1)c1c(F)cccc1F` the inhibition was 16%. `Cc1ccc2oc(-c3cccs3)nc2c1` showed an inhibition of -69.6%. For `Cc1onc(-c2ccccc2)c1C(=O)Sc1ccc(C(F)(F)F)cn1`, the inhibition was -30.5%. With `COc1ccc(/C(C)=N/Nc2c([N+](=O)[O-])cc(C(F)(F)F)cc2[N+](=O)[O-])cc1CC#N` the inhibition was -38.4%. `CN(C)/C=N/NC(=O)c1nc(-c2cccc(-n3cccc3)c2)no1` showed an inhibition of 18.8%. `N/C(CC(=O)Nc1ccc(F)c(Cl)c1)=N\O` was tested, and the inhibition was 8.11%. In the case of `O=C(NCc1csc(-c2cccs2)n1)Nc1ccccc1-c1ccccc1`, the inhibition is reported as 11.9%. `CCOC(=O)Cc1cnc(NN=C2C3CC4CC(C3)CC2C4)s1` gave an inhibition of 55.1%. In the case of `O=C(O)C1CCC1C(=O)Nc1nnc(C2CC2)s1` (stereo not drawn), the inhibition is reported as 12%. Work on `O=C(NCc1ccccc1)c1cc2sccc2s1` yielded an inhibition of -33%. With `Cn1c(=O)c(/C(N)=N/OC(=O)c2ccccc2Cl)cn(-c2ccccc2)c1=O` the inhibition was -28.3%. `COC(=O)c1cc(OC)c(OC)cc1NS(=O)(=O)c1ccsc1C(=O)OC` gave an inhibition of -24.8%. With `CC(=O)N1CCc2cc(NC(=S)Nc3ccccc3Cl)ccc21` the inhibition was 11.8%. `O=C(N[C@@H](Cc1ccc(O)cc1)C(=O)O)OCc1ccccc1` showed an inhibition of -6.06%. `Cc1ccc(NC(=S)C(C#N)C(=O)N2CCCC2)c(C)c1` (stereo not drawn) showed an inhibition of -73.4%. In the case of `O=C1C(Nc2ccccc2)=CC(c2ccc([N+](=O)[O-])cc2)N1c1ccccc1` (stereo not drawn), the inhibition is reported as -5.43%. For `CCOC(=O)CC(=O)CSc1nnc(N)s1`, the inhibition was -48%. With `Cn1cnnc1SCC(=O)Nc1cc(C(F)(F)F)cc(C(F)(F)F)c1` the inhibition was -26.6%. Compound `CCCCNc1nc(N)ns1` has an inhibition of -43%. For `CSc1sc(NC(=O)N2CCOCC2)c(-c2ccc(Cl)cc2)c1C#N`, the inhibition was 17.4%. `Cc1cc(C(=O)NCCNS(=O)(=O)c2ccc(Cl)cc2)c(C)o1` showed an inhibition of 2.68%. With `Cc1ccc(CC(=O)c2cccnc2)cc1` the inhibition was 13.9%. `CCOC(=O)NC(=O)/C(=C/NCc1cccs1)C(=O)OCC` was tested, and the inhibition was -20.5%. `O=C(Nc1ccc(C(F)(F)F)cc1)Nc1ccccc1C(=O)O` showed an inhibition of -32.5%. In the case of `CCCCNC(=O)OCCSCCS(=O)(=O)c1ccc(Cl)cc1`, the inhibition is reported as -35%. `Cc1nc(-n2cccc2)sc1C(=O)N/N=C/c1ccccc1Cl` gave an inhibition of 6.52%. `O=C(O)C#Cc1cccc2ccccc12` showed an inhibition of -49.7%. Compound `CCCCC#Cc1cncc(C(=O)NNC(=O)Nc2ccc(Cl)cc2)c1` has an inhibition of 11.2%. For `N#C/C(=C\N1CCc2ccccc21)S(=O)(=O)c1ccc(C(F)(F)F)cn1`, the inhibition was -30.5%. Compound `CCOC(=O)O/N=C(\N)c1ccc(Cl)cc1` has an inhibition of 26%. `COc1ccc(S(=O)c2ccccc2C(=O)O)c(C(=O)O)c1` (stereo not drawn) was tested, and the inhibition was -11.3%. Compound `COc1ccccc1N1CCN(C/C(N)=N/O)CC1` has an inhibition of -72.5%. Compound `CC(=O)Nc1cccc(-n2nnc(SCC(=O)c3cc(-c4ccccc4)no3)n2)c1` has an inhibition of -33.7%. For `CSc1nsc(SC)c1C(=O)Nc1cc(C(F)(F)F)cc(C(F)(F)F)c1`, the inhibition was -44%. With `O=C1c2ccccc2C(=O)N1CNc1ccc(C2CCCCC2)cc1` the inhibition was -10.4%. Compound `N#Cc1cccnc1NNC(=O)Nc1ccc(OCc2ccccc2)cc1` has an inhibition of 61.8%. For `CSc1nc(-n2nc(C)cc2C)nc(-c2ccco2)c1C#N`, the inhibition was -107%. With `CN1CCCCC(C2=C(Cl)C(=O)CCC2)C1=O` (stereo not drawn) the inhibition was -2.08%. Compound `O=C1c2ccccc2O[C@@H](c2ccccc2)[C@@H]1NC1CCCCC1` has an inhibition of -19.7%. `CC(=O)Nc1ccc(NC(=O)c2cc(C)ccc2[N+](=O)[O-])c(C)c1` showed an inhibition of -28.7%. Work on `COc1ccc(Cc2nnc(SC)[nH]c2=O)cc1` yielded an inhibition of -41.8%. `O=S(=O)(Cc1cccc(C(F)(F)F)c1)NCc1ccc2c(c1)OCO2` showed an inhibition of -29.2%. Work on `COC(=O)c1ccc(/C=C2\C(=O)Nc3ccccc32)n1-c1ccc(F)cc1` yielded an inhibition of -9.26%. With `Cc1nc(-c2ccccn2)n2nnnc2c1Cl` the inhibition was -68.7%. Compound `COc1ccccc1C1CCN(c2ccc([N+](=O)[O-])cn2)CC1` has an inhibition of 18%. `O=C(O)CC(CC(=O)O)c1ccc(C(F)(F)F)cc1` was tested, and the inhibition was -30.4%. Work on `Clc1ccc(-c2csc(N/N=C\c3ccn[nH]3)n2)cc1` yielded an inhibition of 19%. `O=C(O)c1ncoc1-c1cccc(Cl)c1` was tested, and the inhibition was -52.4%. Work on `CN([C@H]1CCN2CCc3ccccc3C2C1)S(C)(=O)=O` (stereo partly drawn) yielded an inhibition of -68.5%. Work on `N#Cc1ccc(N2CCN(C(=O)c3ccco3)CC2)cc1` yielded an inhibition of -5.71%. With `COc1c(/C(N)=N/O)cc(C)c2c1CCC2` the inhibition was 8.11%. Compound `CCOC(=O)/C(C#N)=C/N/S(C)=N/N=C/c1ccc(N(C)C)cc1` (stereo not drawn) has an inhibition of 3.26%. With `CC1(C)C=Cc2cc(-c3noc(-c4ccccc4)n3)ccc2O1` the inhibition was -38.9%. In the case of `O=C(O)c1cc(=O)[nH]c2c(Cl)cc(Cl)cc12`, the inhibition is reported as -17.9%. For `CCCCOC(=O)c1ccc(-c2ccccn2)s1`, the inhibition was -10.4%. With `Nc1c(-c2nnc(SCC(=O)c3ccccc3)o2)cnn1-c1ccccc1` the inhibition was 26.2%. In the case of `COc1ccc(OC)c(CCCc2cc(OC)ccc2OC)c1`, the inhibition is reported as -22.8%. `CN(C)NC(=O)c1csnc1-c1c(Cl)cccc1Cl` was tested, and the inhibition was -20.2%. Compound `CC1CN=C(N(Cc2cccnc2)C(=O)Nc2ccc(Cl)c(Cl)c2)S1` (stereo not drawn) has an inhibition of 11.1%. In the case of `C=C(C)c1cccc(C(C)(C)NC(=O)CC(C)=O)c1`, the inhibition is reported as -17.3%. `CSc1n[nH]c(=O)n1-c1cccc(C(F)(F)F)c1` was tested, and the inhibition was -36.5%. In the case of `COc1cc(C=C(C#N)C#N)cc(OC(C)=O)c1OC(C)=O`, the inhibition is reported as 93.6% (active). For `Cc1noc(C)c1S(=O)(=O)NCc1cc(F)cc2c1OCOC2`, the inhibition was -23.9%. `O=C1CCCCC(=O)c2ccccc2N1` gave an inhibition of -36.9%. Compound `CS(=O)(=NC(=O)c1cc2ccccc2o1)c1ccc(Cl)cc1` (stereo not drawn) has an inhibition of 3.12%. In the case of `O=C(O)CC(CC(=O)Oc1ccccc1N1CCCCC1)c1ccccc1` (stereo not drawn), the inhibition is reported as -24.8%. Work on `CC1=NCCNC(C)=C1N1CCOCC1` yielded an inhibition of -21.2%. `COc1ccc(NC(NC(=O)c2ccc(OC)cc2)(C(F)(F)F)C(F)(F)F)cc1` showed an inhibition of -26.1%. For `N#Cc1cn(-c2cccc(C(F)(F)F)c2)c(=O)n(Cc2ccc(Cl)cc2)c1=O`, the inhibition was 11.4%. In the case of `O=C(Cn1c(=Nc2ccc(F)cc2)oc2ccccc2c1=O)c1ccccc1`, the inhibition is reported as -0.92%.
